Screens deposited in PubChem BioAssay by NMMLSC.
CIT2 TOR yeast: modulators of TOR pathway CIT2-GFP in S. cerevisiae | S. cerevisiae CIT2-GFP strain, flow cytometry, 3 h; 100 means same as DMSO wells | 320,000 tested, 0.065% active | GFP response vs DMSO, % at 10 µM;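 active = GFP response relative to DMSO above a set limit, near the screen mean plus 3 SD, cut at about 150% in these data; inconclusive = Fewer than 70 cells measured for a yeast strain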;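 note: ratio of well median GFP fluorescence to mean of DMSO wells on the plate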
RPL19A-GFP yeast: modulators of TOR pathway RPL19A-GFP in S. cerevisiae; S. cerevisiae RPL19A-GFP strain, flow cytometry, 3 h; stronger effect = lower value; percent response vs DMSO, % at 10 µM; 330,000 tested, 0.3% active; AID 2025;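 active = percent response vs DMSO below 50%; inconclusive = fewer than 70 events counted for the yeast strain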;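 note: median channel GFP fluorescence of the barcoded RPL19A-GFP strain; lower means less RPL19A-GFP as with rapamycin TOR inhibition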
LAP4 TOR yeast: alters LAP4-GFP fluorescence in TOR pathway yeast screen; S. cerevisiae LAP4-GFP multiplex, flow cytometry GFP, 3 h; median GFP as percent of DMSO wells; GFP response vs DMSO, % at 10 µM; 320,000 tested, 0.34% active; AID 2023;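 active = GFP response vs DMSO above a set limit, about the screen mean plus 3 SD, cut at about 150% in these data; inconclusive = under 70 cell events counted for the yeast strain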
MEP2-GFP yeast: modulators of TOR pathway MEP2-GFP in S. cerevisiae; GFP response vs DMSO, % at 10 µM; AID 2016; S. cerevisiae MEP2-GFP strain, flow cytometry GFP, 3 h; 100% = DMSO control level; 330,000 tested, 0.51% active;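 active = GFP response versus DMSO above a set limit, roughly screen mean plus 3 SD, cut at about 180% in these data; inconclusive = fewer than 70 cells counted for a yeast strain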;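 note: median GFP fluorescence of the barcode-gated MEP2-GFP cells per well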
AGP1-GFP MLPCN: alters AGP1-GFP fluorescence in TOR pathway yeast screen; S. cerevisiae AGP1-GFP multiplex flow cytometry, 3 h; GFP as percent of DMSO wells; AID 2066; GFP response vs DMSO, % at 10 µM; 320,000 tested, 0.02% active;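 active = GFP response relative to DMSO above a set limit, near screen average plus 3 SD, cut at about 150% in these data; inconclusive = fewer than 70 cells counted for the yeast strain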;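 note: median GFP channel fluorescence of the gated AGP1 strain per well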
Of the large screens only hits and unclear results are named; the others gave an inactive call; [ ] = another dose, or the depositor's remark. Shown are actives, neighbours in structure and some others; about 0.92% of the full set was active somewhere.

O=C(C1CC1)N1CCc2cc(Br)cc(S(=O)(=O)NCc3ccccn3)c21	CIT2 TOR yeast inconclusive, RPL19A-GFP yeast 42[may fluoresce violet], MEP2-GFP yeast 202[may fluoresce violet], AGP1-GFP MLPCN inconclusive
C=CCOc1ccc(CNCC2CCCO2)cc1 (stereo unspecified)	none
CCCCC(CC)CNC(=O)C(=O)c1ccccc1NC(C)=O (stereo unspecified)	CIT2 TOR yeast inconclusive, RPL19A-GFP yeast 41[may fluoresce violet], MEP2-GFP yeast 191[may fluoresce violet]
Cc1cc(=O)[nH]c(SCc2csc(-c3ccccc3)n2)n1	CIT2 TOR yeast inconclusive, MEP2-GFP yeast 297.8[may fluoresce violet]
Cc1ccc(C(=O)N/C(=C\c2cn(C)c3ccccc23)C(=O)NCCCn2ccnc2)cc1	none
CCN(CC)c1ccc(/C=C/c2nc3ccccc3s2)cc1	MEP2-GFP yeast 206
CN(c1ccccc1)S(=O)(=O)c1nnc(NC(=O)C2CCCCC2)s1	none
CCC(=O)OCCNc1cc(Sc2nc3ccccc3s2)c2nonc2c1[N+](=O)[O-]	LAP4 TOR yeast 258.9
CCOC(=O)c1cnc2c(-c3ccccc3)cnn2c1N	CIT2 TOR yeast inconclusive, RPL19A-GFP yeast 32[may fluoresce violet], MEP2-GFP yeast 529[may fluoresce violet] (no result: AGP1-GFP MLPCN)
CC1CC(=O)Nc2ccccc2N1S(=O)(=O)c1ccc(C(F)(F)F)cc1 (stereo unspecified)	CIT2 TOR yeast 162[may fluoresce green]
Cc1ccc(-c2csc(NC(=O)CSc3nnc4c(n3)[nH]c3ccccc34)n2)cc1	none
COc1ccc(NC(=O)CN(C)C(=O)c2ccc(NS(=O)(=O)c3ccc4[nH]c(=O)[nH]c4c3)cc2)cc1	none
COc1ccc(-n2nnnc2SCC(=O)c2ccc(O)c(O)c2)cc1	CIT2 TOR yeast inconclusive, RPL19A-GFP yeast 12[may fluoresce violet], LAP4 TOR yeast inconclusive, MEP2-GFP yeast 276[may fluoresce violet], AGP1-GFP MLPCN inconclusive
CCc1ccccc1NC(=O)C1CCCN(c2nccc(C)n2)C1 (stereo unspecified)	CIT2 TOR yeast inconclusive, RPL19A-GFP yeast 25[may fluoresce violet], MEP2-GFP yeast inconclusive, AGP1-GFP MLPCN inconclusive
CC(=O)N1CCN(c2ccc(Nc3ncnc4c3oc3ccccc34)cc2)CC1	CIT2 TOR yeast inconclusive, RPL19A-GFP yeast 22[may fluoresce violet], MEP2-GFP yeast 427[may fluoresce violet] (no result: AGP1-GFP MLPCN)
O=C(CNC(=O)c1ccco1)OCN1C(=O)c2ccccc2C1=O	CIT2 TOR yeast inconclusive, MEP2-GFP yeast 269[may fluoresce violet]
CCc1ccc(C2=NN(c3ccc(S(N)(=O)=O)cc3)C(c3ccc(F)cc3)C2)cc1 (stereo unspecified)	CIT2 TOR yeast inconclusive, MEP2-GFP yeast 202[may fluoresce violet] (no result: AGP1-GFP MLPCN)
OCCC1CN(Cc2cccc(-n3cccn3)c2)CCN1Cc1ccccc1 (stereo unspecified)	none
COc1ccc(N=Cc2nc(-c3ccco3)oc2O)cc1	none
CC(C)C[C@H](NC(=O)OC(C)(C)C)C(=O)N1CCC(C(=O)O)CC1	CIT2 TOR yeast inconclusive, RPL19A-GFP yeast 42[may fluoresce violet], MEP2-GFP yeast 371[may fluoresce violet], AGP1-GFP MLPCN inconclusive
Cc1ccc(C(=O)N/C(=C\c2ccc(-c3ccccc3[N+](=O)[O-])o2)C(=O)NCCCN2CCOCC2)cc1	CIT2 TOR yeast inconclusive, RPL19A-GFP yeast 13[may fluoresce violet], AGP1-GFP MLPCN inconclusive
COc1ccc(N(CC(=O)N/N=C/c2cc(OC)ccc2OC)S(=O)(=O)c2ccccc2)cc1	MEP2-GFP yeast 185
CC1CCN(CCCOc2ccc(Br)cc2Cl)CC1	CIT2 TOR yeast inconclusive, RPL19A-GFP yeast 28[may fluoresce violet], AGP1-GFP MLPCN inconclusive
CCc1ccc(NC(=O)c2noc3c2CCc2ccccc2-3)cc1	CIT2 TOR yeast inconclusive, RPL19A-GFP yeast 13[may fluoresce violet], MEP2-GFP yeast 237[may fluoresce violet], AGP1-GFP MLPCN inconclusive
COc1ccc(/C(C)=N/NC(=O)c2nc(C)cc(C)n2)cc1	CIT2 TOR yeast inconclusive, RPL19A-GFP yeast 40[may fluoresce violet], MEP2-GFP yeast 670[may fluoresce violet] (no result: AGP1-GFP MLPCN)
CCc1ccccc1NC(=O)C1(S(=O)(=O)c2ccc(C)cc2)CC1	none
Cc1cccc(C)c1NC(=O)CN(C)C(=O)COc1cccc2c1OC(C)(C)C2	none
CCC(=O)N1CCc2cc(Br)cc(S(=O)(=O)N3CCCC(C(=O)NC(C)(C)C)C3)c21 (stereo unspecified)	CIT2 TOR yeast inconclusive, MEP2-GFP yeast 326[may fluoresce violet]
O=C(Nc1nc(-c2ccc(Cl)s2)cs1)c1cccs1	LAP4 TOR yeast 153.3
Cc1ccc(C(=O)N/C(=C\c2cn(C)c3ccccc23)C(=O)NCCN2CCOCC2)cc1	CIT2 TOR yeast inconclusive, RPL19A-GFP yeast 34[may fluoresce violet], MEP2-GFP yeast 231[may fluoresce violet], AGP1-GFP MLPCN inconclusive
Cc1ccc(C2=N/C(=C/N3CCOCC3)C(=O)O2)cc1	none (no result: AGP1-GFP MLPCN)
CCOc1ccc(/C=N/NC(=O)c2nnn(-c3nonc3N)c2-c2ccc(OCC)cc2)cc1	none
O=S1(=O)Nc2c(ccc3cccnc23)-c2ccccc21	LAP4 TOR yeast 240
CCCC(=O)c1c(NCCO)cc(C)oc1=O	none
CSCCC(NS(=O)(=O)c1ccccc1)C(=O)OCc1cc(=O)oc2cc(O)ccc12 (stereo unspecified)	none
CC(=O)c1ccc(NC(=O)CN(C)CC(=O)Nc2cccc(F)c2)cc1	none
NS(=O)(=O)c1ccc(CCNc2ccc(C(F)(F)F)cn2)cc1	CIT2 TOR yeast inconclusive, RPL19A-GFP yeast 32.1[may fluoresce violet], LAP4 TOR yeast inconclusive, MEP2-GFP yeast 353.8[may fluoresce violet], AGP1-GFP MLPCN inconclusive
CCc1nc(Nc2ccc(N3CCN(C(C)=O)CC3)cc2)c2oc3ccccc3c2n1	none
NC(N)=NN=C1CCC(c2ccccc2)CC1 (stereo unspecified)	none
COc1ccccc1C1Nc2ccccc2NC2=C1C(=O)CC(C)(C)C2 (stereo unspecified)	CIT2 TOR yeast inconclusive, RPL19A-GFP yeast 37.5[may fluoresce violet], MEP2-GFP yeast 627.4[may fluoresce violet], AGP1-GFP MLPCN inconclusive
CNc1nc(C)c([N+](=O)[O-])c(Nc2ccc(OC)cc2)n1	none
COc1ccc(Cl)cc1N(CC(=O)N1CCCC1)S(=O)(=O)c1ccc(C)cc1	CIT2 TOR yeast inconclusive, RPL19A-GFP yeast 47[may fluoresce violet], MEP2-GFP yeast 216[may fluoresce violet], AGP1-GFP MLPCN inconclusive
CN(C)c1ccc(N=Cc2nc(-c3ccccc3)oc2O)cc1	none
O=C(Nc1nc(-c2ccccn2)cs1)c1ccc(Cl)s1	CIT2 TOR yeast inconclusive, LAP4 TOR yeast 312.1[may fluoresce violet], MEP2-GFP yeast 233.2[may fluoresce violet]
COc1cccc(/C=c2\sc3nc(-c4cccs4)nn3c2=O)c1OC	none
O=C(CCCC(=O)OCC(F)(F)C(F)F)Nc1ccc(NC(=O)CCCC(=O)OCC(F)(F)C(F)F)cc1	none
COc1ccccc1NC(=O)c1ccc(N2CC3CC(C2)c2cccc(=O)n2C3)c(NC(=O)c2ccncc2)c1 (stereo unspecified)	none
FC(F)(F)c1ccc(NCCc2ccccc2)nc1	none
Clc1ccc(OCCSc2nnnn2C2CCCCC2)cc1	CIT2 TOR yeast inconclusive, MEP2-GFP yeast 236[may fluoresce violet] (no result: AGP1-GFP MLPCN)
Cc1ccc(C(=O)Nc2nc(-c3ccccn3)cs2)s1	none
CN(CC(=O)Nc1ncn[nH]1)S(=O)(=O)c1cc(Cl)ccc1Cl	none
Cc1ccc(C)c(NC(=O)COC(=O)CCC(=O)c2cccs2)c1	none
Cc1ccc(NC(=O)CN(C)S(=O)(=O)c2cccs2)c(Br)c1	CIT2 TOR yeast inconclusive, RPL19A-GFP yeast 22.8[may fluoresce violet], MEP2-GFP yeast 211.0[may fluoresce violet], AGP1-GFP MLPCN inconclusive
COc1ccc(N2CCN(CCNC(=O)Nc3ccc(C)cc3Cl)CC2)cc1	CIT2 TOR yeast inconclusive, RPL19A-GFP yeast 28[may fluoresce violet], MEP2-GFP yeast 400[may fluoresce violet], AGP1-GFP MLPCN inconclusive
